Among all 360,000 compounds or so, about 800 (0.22%) were called active.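 Rule for the calls: active = activation of at least 8% versus controls, or a plate z-score of at least 8; inactive = the rest.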 The sample as a whole holds a higher share of actives than the screen did.
Assay: activators of alpha-DG glycosylation, primary screen, uHTS, Pro5-aDG cells, AlphaScreen (AID 624168);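 note: Pro5 are CHO cells carrying HIG-tagged alpha-DG that lacks glycosylation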
Details: alpha-DG glycosylation AlphaScreen (IIH6), at 10 µM, hits give high values, 0% Pro5, 100% B10-LARGE cell signal

Structure (SMILES)	activation
Fc1ccc(OCc2nn3c(Cn4nnc5ccccc54)nnc3s2)cc1	0.5% (inactive)
CC(C#N)OC(=O)c1cccnc1SCC(=O)Nc1ccc2c(c1)OCO2 (stereo not given)	0.5% (inactive)
O=C(/C(=N\O)n1cncn1)c1ccc(Br)cc1Br	0.2% (inactive)
O=C(Cn1nnc(N2CCCCC2)n1)c1ccc(Cl)c(Cl)c1	-0.1% (inactive)
Cc1cc(C)c(NC(=S)N2CCCC2C(=O)O)c(C)c1 (stereo not given)	0.5% (inactive)
CC(=O)N/C(=C/c1ccc(OC(F)F)cc1)C(=O)O	-0.4% (inactive)
O=S(=O)(Nc1ccc(O)c2ccccc12)c1ccc(OC(F)(F)F)cc1	2.6% (active)
Cc1ccc(Nc2cc(=O)n(C3CCCCC3)c(=O)[nH]2)cc1C	0.5% (inactive)
CCN(CC)C(=O)C1=C(C)N(Cc2ccc(OC)cc2)C(=O)C(CC(=O)NCc2ccco2)C1 (stereo not given)	-0.1% (inactive)
COc1c(C)cc(C(O)c2ncc(-c3cccc(C(F)(F)F)c3)[nH]2)cc1C (stereo not given)	0.3% (inactive)
COc1ccccc1N1CCN(C(=O)c2cc(-c3ccc(Br)cc3)on2)CC1	9.8% (active)
O=S(=O)(c1ccc(Cl)cc1)c1nc(-c2ccccc2F)oc1NCCN1CCOCC1	0.2% (inactive)
c1ccc2c(C[n+]3csc4ccccc43)cccc2c1	-0.1% (inactive)
CC(C)C(c1nnnn1C(C)(C)C)N1CCN(Cc2cccnc2)CC1 (stereo not given)	-0.3% (inactive)
COc1ccccc1C(=O)C(O)c1ccccc1OC (stereo not given)	0.1% (inactive)
Cc1ccccc1NC(=O)CCNS(=O)(=O)c1ccc2[nH]c(=O)oc2c1	-0.2% (inactive)
O=S1(=O)CC(NCc2ccccc2)C(Nc2ccc(Cl)cc2)C1 (stereo not given)	0% (inactive)
Cc1nnc(NC(=O)CCC(=O)N2CCC(C)CC2)s1	-0.2% (inactive)
CN(CC(=O)Nc1cccc(F)c1)C(=O)C1=COCCO1	0.1% (inactive)
CCOc1ccc(C(=O)Nc2cccc(SC)c2)cc1	0.3% (inactive)
COc1cccc(NC(=O)N(C)C[C@@H]2Oc3ncc(Br)cc3C(=O)N([C@@H](C)CO)C[C@H]2C)c1	0.2% (inactive)
Cc1nc2nc[nH]n2c(=O)c1NC(=O)c1cccc(OCC(C)C)c1	0.1% (inactive)
OCC1OC(n2cnc3c(N4CCCC4)ncnc32)C(O)C1O (stereo not given)	-0.1% (inactive)
CN(C)C(=S)Nc1ccc(Br)cc1Cl	0.1% (inactive)
Cc1ccc(OCC(O)CN2CCN(CC(O)COc3ccc(C)cc3Cl)CC2)c(Cl)c1 (stereo not given)	3.9% (active)
